In PubChem BioAssay:
“And” between values parts separate entries of the source, which are not always exact repeats. Identical values can stand only once. Where a SMILES comes first, the peptide text is derived from it. The star is where a group is joined. Boc = CC(C)(C)OC(=O)*; OBn = c1ccc(CO*)cc1

Legend:
[1] = tested on: Botulinum neurotoxin type F light chain protease (Clostridium botulinum); assay: Clostridium botulinum type F light chain protease inhibitors, microsphere substrate cleavage, validation (AID 588459); details: multiplex microsphere protease substrate cleavage assay, flow cytometry; at 10 µM; hits give high values
[2] = target: Botulinum neurotoxin type A (Clostridium botulinum) (UniProt P0DPI0); assay: BoNT/A light chain protease inhibitors, biochemical, multiplex microsphere flow cytometry, validation set (AID 588460); details: at 10 µM, hits give high values
[3] = target: Lethal factor (Bacillus anthracis) (UniProt P15917); assay: Bacillus anthracis lethal factor inhibition, microsphere flow cytometry protease assay, validation at 10 µM (AID 588461); details: multiplex microsphere protease cleavage assay, hits give high values

Measured: inhibition

CC(C)CCOCC(=O)Nc1cccc(C(=O)O)c1
inactive: [1] 2.9% | [2] 0% | [3] -0.3%

CCn1c(O)c(/C=C2\C=Nc3ccccc32)sc1=O
inactive: [1] 2.3% | [2] 0.3% | [3] -0.8%

CN(C)CCCNc1ncnc2c1cnn2-c1ccccc1
inactive: [1] 0.3% | [2] -0.3% | [3] -4%

O=C(NCCc1c[nH]c2ccccc12)c1cccnc1
inactive: [1] -2.9% | [2] -0.7% | [3] 1.1%

CC(C)C12CN3CC(C(C)C)(CN(C1)C31C(=O)Nc3ccccc31)C2=O (configuration not stated)
inactive: [1] 0.1% | [2] 0.7% | [3] 9%

CC(C)N1C(=O)/C(=C\c2nc3ccccc3c(=O)[nH]2)c2ccccc21
inactive: [1] -0.2% | [2] -0.6% | [3] -0.1%

CC1(C)CC(CNCCC(c2ccc(F)cc2)c2ccco2)CCO1 (configuration not stated)
inactive: [1] 0.9% | [2] -1.4% | [3] 3.4%

COc1cc(NC(=S)NN2CCN(C)CC2)cc(OC)c1OC
inactive: [1] 5.5% | [2] -0.6% | [3] -5.6%

CCOc1cc2oc(=O)c3c(c2cc1Cl)CCC3
inactive: [1] 3% | [2] -0.7% | [3] -2.7%

O=C1NC(=O)C(c2ccccc2)(c2ccccc2)N1
inactive: [1] 1.3% and 5.2% | [2] -1% and -1.4% | [3] 0.3% and -2.4%

Cc1ccc(C(=O)O)cc1NC(=O)c1cccs1
inactive: [1] -1.2% | [2] 0% | [3] 2%

COc1ccc(NC2=C(Cl)C(=O)N(c3ccccc3)C2=O)c(OC)c1
inactive: [1] 3.7% | [2] 1% | [3] -0.3%

O=c1c(-c2ccc3c(c2)OCCO3)coc2cc(OC3OC(CO)C(O)C(O)C3O)ccc12 (configuration not stated)
inactive: [1] 0.2% | [2] 0.1% | [3] 6.4%

Cc1csc(N)n1
inactive: [1] 0.3% | [2] 0.1% | [3] 3%

COc1cc(-c2cccs2)cc(=O)c2c(C)oc(C)c12
inactive: [1] 1.4% | [2] 2.1% | [3] -4%

CCCc1cc(=O)[nH]c(=S)[nH]1
inactive: [1] -2.4% | [2] 1.4% | [3] 1.8%

COc1ccc2cc(C3(C)NC(=O)NC3=O)ccc2c1 (configuration not stated)
inactive: [1] -0.4% | [2] -0.4% | [3] 0.8%

CCN1CCN(C(=O)N[C@@H](C(=O)N[C@@H]2C(=O)N3[C@@H]2SC(C)(C)[C@@H]3C(=O)O)c2ccccc2)C(=O)C1=O
inactive: [1] -1.5% | [2] 0.3% | [3] 1.4%

NCCc1ccc(O)c(O)c1
inactive: [1] -6.2% | [2] -3.5% | [3] -8.7%

O=C(Nc1ccc(C(=O)NC2CCCCC2)cc1)c1cccnc1
inactive: [1] 0.1% | [2] -1.5% | [3] -12.6%

CCNC(=S)Nc1ccc(OC(F)(F)F)cc1
inactive: [1] 2.2% | [2] 2.8% | [3] 3%

O=C1CC(c2ccc(F)cc2)Cc2nc(NCC3CCCO3)ncc21 (configuration not stated)
inactive: [1] -1% | [2] 0.1% | [3] -6.1%

CC[N+]1(C)CC2CCC(C)(C1)C2(C)C (configuration not stated)
inactive: [1] 1.1% | [2] -0.5% | [3] 11.8%

CCC(CO)NCCNC(CC)CO (configuration not stated)
inactive: [1] 0.2% | [2] 1.5% | [3] -0.2%

COc1cc2c(cc1OC)C(c1ccccc1)=NCC2
inactive: [1] 0.6% | [2] 0.8% | [3] 7%

CNC[C@H](O)c1ccc(O)c(O)c1
inactive: [1] -2.9% | [2] -0.9% | [3] -4.8%

CCOCc1cc(C)[nH]c(=O)c1C#N
inactive: [1] -0.2% | [2] 2.8% | [3] 2%

CC(=O)c1c[nH]c2ccc(C)cc2c1=O
inactive: [1] -1.7% | [2] -0.6% | [3] -1.2%

COC(=O)c1cc(Br)c(=O)n(CCc2ccc(O)cc2)c1
inactive: [1] 2.6% | [2] 1.3% | [3] -5.3%

CC(C)COC(=O)C1C(=O)CC(C)(O)C(C(=O)OCC(C)C)C1c1cccnc1 (configuration not stated)
inactive: [1] 2.5% | [2] 0.6% | [3] 3.5%

CCCn1c(=O)c2[nH]c(C3CCCC3)nc2n(CCC)c1=O
inactive: [1] 4.7% | [2] 0.8% | [3] -1.9%

CNc1nc(Nc2ccccc2)nc(OCC(F)(F)F)n1
inactive: [1] 0.2% | [2] 0.2% | [3] -2.5%

NS(=O)(=O)c1ccc(CNC(=O)c2cc(-c3ccccc3)nc3ccccc23)cc1
inactive: [1] 0.5% | [2] 0.4% | [3] -4.8%

COc1ccc(NC(=O)C2OC3OC(C)(C)OC3C3OC(C)(C)OC23)cc1 (configuration not stated)
inactive: [1] -1.2% | [2] 1.3% | [3] -5.4%

Cc1ccc(NC(=O)CSc2nc(O)c(Cc3ccccc3)c(=O)n2-c2ccccc2)cc1
inactive: [1] -0.8% | [2] -0.6% | [3] 2%

COc1ccccc1N=CC1=C(O)CC(c2ccccc2)CC1=O (configuration not stated)
inactive: [1] 0.8% | [2] 2.2% | [3] -5%

COc1ccc(/C=C/C(=O)NC(=S)NN2CCCCC2c2cccnc2)cc1 (configuration not stated)
inactive: [1] 3.7% | [2] 1.8% | [3] -3.5%

O=C(NC(Nc1ccccn1)C(Cl)(Cl)Cl)c1ccccc1 (configuration not stated)
inactive: [1] -7.2% | [2] -1.5% | [3] 0.6%

Nc1ccc2nc(Cc3ccccc3)[nH]c2c1
inactive: [1] -12.8% | [2] -5.2% | [3] -74.5%

Cc1ccc2c(c1)C(O)(C1COC(C)(C)CC1=O)C(=O)N2C (configuration not stated)
inactive: [1] -1.1% | [2] 1.7% | [3] -0.8%

CC(=O)[C@H]1CC[C@H]2[C@@H]3CCC4=CC(=O)CC[C@]4(C)[C@H]3[C@H](O)C[C@]12C
inactive: [1] -0.3% | [2] -1.3% | [3] -5.3%

CCN(Cc1ccncc1)Cc1nc(Cc2ccccc2Cl)no1
inactive: [1] -4.4% | [2] -0.8% | [3] -2.6%

Cc1ccc2c(ccc(=S)n2C)c1
inactive: [1] 1.7% | [2] 0.8% | [3] 7.4%

O=C(CN1CCN(Cc2ccccc2)CC1)N1CCCc2c1c(=O)oc1ccc(O)cc21
inactive: [1] 2% | [2] -1.5% | [3] -8.3%

O=C(c1cc2cc(Br)ccc2o1)N1CCCCC1
inactive: [1] 5.3% | [2] -0.6% | [3] 8.5%

COc1ccc(CCNc2ncnc3c2[nH]c2cc(OC)c(OC)cc23)cc1OC
inactive: [1] -0.5% | [2] -0.5% | [3] -0.7%

COc1cccc(/C=C/C(=O)c2c(O)cc(C)oc2=O)c1O
inactive: [1] 7% | [2] 1.7% | [3] 5.4%

CC(C)Cn1c(=S)[nH]c2cc(C(=O)O)ccc2c1=O
inactive: [1] -4.3% | [2] -0.4% | [3] -0.6%

N#CCC(N)=C(C#N)C#N
inactive: [1] -6% | [2] -2% | [3] -6%

O=C(O)c1cccnc1Nc1cccc(C(F)(F)F)c1
inactive: [1] 1.8% | [2] 0.3% | [3] -3.9%

CC(C)CC(NC(=O)C(NC(=O)OC(C)(C)C)C(C)C)C(=O)NC(CCC(=O)OCc1ccccc1)C(N)=O (stereo not drawn) (Boc-Val-Leu-Glu(OBn)-NH2; configuration not given here)
inactive: [1] 2.1% | [2] -1.3% | [3] -0.4%

O=C(CC1SC(=O)NC1=O)Nc1ccc(Cl)cc1 (configuration not stated)
inactive: [1] -1.9% | [2] 0.8% | [3] -0.5%

O=C1N[C@@H](Cc2cnc[nH]2)C(=O)N2CCC[C@@H]12
inactive: [1] 1.2% | [2] 0.3% | [3] -5.3%

CCCC(=O)Nc1ccccc1NC(C)=O
inactive: [1] 1.4% | [2] 0.3% | [3] -2.9%

C[C@]12CCC(=O)C=C1CC[C@@H]1[C@@H]2CC[C@@]2(C)[C@H]1CC[C@]2(O)C(=O)CO
inactive: [1] 1.3% | [2] -1.2% | [3] -1.7%

Cc1cc(=O)oc2cc(OC(C)C(=O)NCC3CCCO3)ccc12 (configuration not stated)
inactive: [1] 3% | [2] 0.9% | [3] -4.8%

OC(COCc1ccccc1)CN1CCN(Cc2ccc3c(c2)OCO3)CC1 (configuration not stated)
inactive: [1] 0.6% | [2] 0.3% | [3] 2.8%

CC(C(=O)O)c1ccc(N2Cc3ccccc3C2=O)cc1 (configuration not stated)
inactive: [1] 1.4% | [2] -1.6% | [3] -4.3%

COc1ccc(N2C(=O)[C@@H]3[C@H](C2=O)[C@H]2c4ccccc4C=CN2[C@@H]3C(C)=O)cc1
inactive: [1] -2.1% | [2] -0.4% | [3] -16.8%

CCc1cc2c(=O)c(-c3ccc(F)cc3)c(C)oc2cc1OCC(=O)O
inactive: [1] 3.9% | [2] 2.2% | [3] -1.1%

CCC(NC(C)C)C(O)c1ccc(O)c(O)c1 (configuration not stated)
inactive: [1] -5.4% | [2] -0.9% | [3] -4%

CC(=O)CCc1c(C)c2cccc(C)c2[nH]c1=O
inactive: [1] 4.3% | [2] 0.8% | [3] -3.4%

O=C1C(=O)N2C(=C1C(=O)N1CCCCCC1)c1ccccc1CC21CCCC1
inactive: [1] 0.3% | [2] 0.4% | [3] -3%

CC(C)Cc1cc(C(=O)N2CCC(N3CCC(C(=O)N4CCCC4)CC3)CC2)n[nH]1
inactive: [1] -0.1% | [2] -2% | [3] -0.4%
